Rows were chosen to be rich in hits. Some 0.44% of all compounds tested hit in one or more screens of this group.
RmlCD inh mix = RmlC and RmlD coupled enzyme inhibitors, primary screen, biochemical, 384-well, compound mixtures, retest; RmlC/RmlD coupled enzyme inhibition, 384-well mixture HTS; inhibition, % at 5.5 µM; 0.39% of 110,000 active; in the data active means inhibition above about 30%, passing the limit was not always enough
YopH inh = YopH tyrosine phosphatase inhibitors, primary screen, biochemical, fluorescence Ex485/Em525; YopH tyrosine phosphatase [Yersinia enterocolitica]; inhibition, % (no concentration beside the values); AID 898, 2007; 0.16% of 140,000 active; in the data active means inhibition above about 50%
A number is an active result; i = inactive; nt = no result given.

SMILES	RmlCD inh mix	YopH inh
COC(C[C@@H]1O[C@@H]1[C@@H](O)COCc1ccccc1)OC	i	nt
O=C(c1cccs1)c1no[n+]([O-])c1C(=O)c1cccs1	i	87
Cc1cccn2c(=O)c3cc(C(=O)NCC4CCCO4)c(=N)n(Cc4cccnc4)c3nc12 (centres undefined)	37	i
O=C(NCc1ccccc1)c1onc(CSc2ccc(F)c(F)c2)c1C(=O)NCc1ccccc1	i	nt
CC(C)C[C@H](NC(=O)c1[nH]cnc1C(=O)Nc1ccccc1)C(=O)OC(C)(C)C	i	nt
C[C@]12CCC[C@H](O1)c1c(cc3c(c1O)C(=O)c1c(O)cc(O)cc1C3=O)O2	i	nt
CCOC(=O)C1=C(C)NC2(O)c3ccccc3C(=O)C12O (centres undefined)	i	68
COCCNc1cc(C)nc2c(-c3ccccc3OC)c(C)nn12	i	i
Cc1ccc(S(=O)(=O)/N=C2/C=C(Sc3ncn[nH]3)C(=O)c3ccccc32)cc1	nt	100
C#CCOCCOCCOCCNc1nc(N2CCN(C(=O)C([C@@H](C)CC)n3cc(C(N)COC(=O)C(F)(F)F)nn3)CC2)nc(N2CCN(C(=O)[C@H](CCCCN)n3cc(C(N)[C@H](C)CC)nn3)CC2)n1 (some centres undefined)	i	nt
CN1C(C(=O)NCc2ccc(OC(F)(F)F)cc2)CC2Cn3c(nc4cc(Cl)c(Cl)cc43)C21 (centres undefined)	i	nt
CC(C)c1ccc(S(=O)(=O)/N=C2/C=C(Sc3ncn[nH]3)C(=O)c3ccccc32)cc1	nt	101
COC(=O)CCC(=O)Oc1ccc(OC(=O)CCC(=O)OC)cc1	nt	59
N=c1c(C(=O)NCc2ccc(F)cc2)cc2c(=O)n3ccccc3nc2n1CCCN1CCOCC1	31	i
O=C(c1cn(-c2ccccc2)nc1-c1cccs1)N1CCN(c2ccc(F)cc2)CC1	i	i
Cc1cc(CNC(=O)C2(C(F)(F)F)C/C(=C\Cc3ccccc3)CCCO2)nn1C (centres undefined)	i	nt
CCOc1ccccc1NC(=O)N1CCC(C(=O)c2ccc(F)cc2)CC1	i	i
Cc1cccn2c(=O)c3cc(C(=O)NC(C)C)c(=N)n(Cc4ccncc4)c3nc12	nt	i
O=c1c(Cl)nc2cc(Cl)ccc2n1CCNc1ncc(C(F)(F)F)cc1Cl	i	i
Cc1ccccc1COCCN1CCN(S(=O)(=O)c2ccccc2)CCC1=O	i	nt
CCNC(=O)c1cc2c(=O)n3cccc(C)c3nc2n(Cc2ccc(C)cc2)c1=N	84	i
Cc1ccc(-c2nc3cccnc3s2)cc1NS(C)(=O)=O	i	nt
O=C1Cc2ccccc2C(=O)N1Cc1ccccc1	i	83
O=C(O)C1=C[C@H](c2ccc(C(F)(F)F)cc2)C[C@H](OCCCCO)O1	i	nt
CCOC(=O)c1sc2nc(N3CCOCC3)c3c(c2c1N)CC(C)(C)N(C)C3	i	i
SMILES	RmlCD inh mix	YopH inh
CCOc1ccc(OCCCCN2CCCC2)cc1	i	i
C[C@@H](C(=O)N1CCN(C(=O)OC(C)(C)C)CC1)n1cc(CCC(=O)O)nn1	i	nt
COc1ccc(CCN2C(=O)c3ccncc3C2=O)cc1OC	i	51
COc1ccc2nc(Nc3nc(CSc4nc5ccccc5s4)cc(=O)[nH]3)nc(C)c2c1	i	nt
COc1ccc(CNC(=O)C2(CC3CC(c4ccccc4)=NO3)CCNCC2)cc1 (centres undefined)	i	nt
COc1ccc(C2C(C#N)=C(N)Oc3cc(C)[nH]c(=O)c32)c(OC)c1OC (centres undefined)	nt	i
CC(=O)C[C@H]1c2cc(F)ccc2S(=O)(=O)N1c1ccc(N(C)C)cc1	i	nt
COc1ccc(SC[C@H](Cc2ccccc2)N2CCN(C)CCC2=O)cc1	i	nt
COC(=O)Cc1cnc(NC(=O)C2C3CCC(C3)C2C(=O)O)s1 (centres undefined)	i	51
Cc1ccc(NC2=C/C(=N/S(=O)(=O)c3cccs3)c3ccccc3C2=O)cc1	nt	i
COc1ccc(C(=O)c2no[n+]([O-])c2C(=O)c2ccc(OC)cc2)cc1	i	i
Cc1ccc(S(=O)(=O)/N=C2/C=C(Sc3ncn[nH]3)C(=O)c3ccccc32)c(C)c1	nt	101
OC(CNCCC1C=Nc2ccccc21)Cn1c2ccc(Cl)cc2c2cc(Cl)ccc21 (centres undefined)	nt	i
CCNc1nc2c(c(=O)[nH]c(=O)n2C)n1Cc1ccc(F)cc1	i	i
O=S1(=O)NC[C@]23C[C@H](c4ccc(F)cc4)[C@@H](C[C@@H]21)O3	i	nt
Cn1c(C(=O)NCC2CCCO2)cc2c(=O)n(C)c3ccccc3c21 (centres undefined)	i	i
COc1ccccc1NC(=O)N1CCC(C(=O)c2ccc(F)cc2)CC1	i	56
Cc1cc(NCCN2CCOCC2)n2nc(C)c(-c3ccccc3)c2n1	i	i
NC(=O)CSc1nnc(CCc2nc3ccccc3[nH]2)n1-c1ccccc1	nt	i
CCOC(=O)C1=C(C)NC(C)=C(C(=O)OCC)C1/C=C/c1ccccc1	i	i
Cc1ccc(S(=O)(=O)ON2C(=O)c3ccccc3C2=O)c(C)c1	nt	i
CCCNc1nc2c(c(=O)[nH]c(=O)n2C)n1Cc1ccc(F)cc1	i	60
CCOCCCn1c(=N)c(C(=O)NCc2ccc3c(c2)OCO3)cc2c(=O)n3ccccc3nc21	nt	i
N=c1c(C(=O)NCC2CCCO2)cc2c(=O)n3ccccc3nc2n1Cc1cccnc1 (centres undefined)	i	i
COCCNc1cc(C)nc2c3c(C)cc(C)nc3nn12	58	i
SMILES	RmlCD inh mix	YopH inh
Oc1ccc(N=C/C=C/c2ccc(Br)cc2)cc1-c1nc2ccccc2s1	nt	i
CCc1ccc(C(=O)CSc2nc3cc(S(=O)(=O)N4CCOCC4)ccc3n2CC)cc1	nt	i
CCOC(=O)Nc1nnc(CCc2ccccc2)s1	i	i
CCOc1ccc(S(=O)(=O)Nc2ccc(O)c(Sc3ncn[nH]3)c2)cc1	nt	i
COC(=O)c1sc2nc(N3CCCCC3)c3c(c2c1N)CC(C)(C)N(C)C3	37	i
Cc1ccc2nc3c(cc(C(=O)NCC4CCCO4)n3C)c(=O)n2c1 (centres undefined)	103	i
CCOC(=O)Nc1nnc(-c2ccc(OC)c(OC)c2)s1	31	i
COc1ccccc1CN1C(=O)c2ccncc2C1=O	i	i
CCN1CCN(CCCOc2ccc(-c3ccccc3)cc2)CC1	i	55
CCCN1CCCc2cc(CN)ccc21	i	84
COCCN1CCn2c(nc3cc(NC(=O)NC4CCCCC4)ccc32)C1	59	i
CC(C)c1ccc(/C=N/NC(=O)c2nnn(-c3nonc3N)c2CSC2=NCCS2)cc1	nt	i
Cc1cc(C(=O)NCCCn2ccnc2)cs1	i	i
COC(=O)c1ccc(NC(=O)C2C3CCC(C3)C2C(=O)O)cc1 (centres undefined)	i	i
Cc1ccc2c(c1)CCCN2N=O	nt	i
CN1CCN(NC(=O)c2ccc(F)cc2)CC1	nt	i
OCC[C@H]1C[C@@H](O)[C@H](O)[C@]2(CCCO2)O1	i	nt
Cc1ccc2nc3c(cc(C(=O)NCCCn4ccnc4)n3C)c(=O)n2c1	62	i
Cc1ccc(C(=O)N2C(=S)C(c3ccc(F)cc3)=NC23CCN(C)CC3)cc1	nt	77
Cc1cc(C)c2c(n1)nn1c(NCCN3CCOCC3)cc(C)nc21	58	i
COC(=O)C1(Cc2ccc(O)cc2)OC(=O)C(O)=C1c1ccc(O)cc1 (centres undefined)	i	nt
COC(=O)CCC(=O)Nc1ccc(NC(=O)CCC(=O)OC)cc1	i	i
O=C1c2cccnc2C(=O)N1Cc1ccccc1	i	i

High-throughput results as filed in PubChem BioAssay.
